The results in this text go back to PubChem BioAssay (Tox21).

The nature of experiment [1]: qHTS assay to identify aromatase inhibitors - cell viability counter screen (AID 743084).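 Note: cells stimulated with testosterone during compound exposure; nearly all actives have a fitted effect of over 55% in size.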 A general note: In qHTS, concentration-response curves come from the screen itself.
In experiment [2] the target is Aryl hydrocarbon receptor (Homo sapiens) (UniProt P35869). Description: qHTS assay to identify small molecule that activate the aryl hydrocarbon receptor (AhR) signaling pathway (AID 743085).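 For activation: HG2L7.5c1 human HepG2 liver cells with stably integrated DRE-driven firefly reporter; series mostly up to about 70 µM.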 Note: nearly all actives have a fitted effect of over 15% in size. Note: potency is the fitted concentration of half-maximal effect. An outline of the steps:
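Steps: seed HepG2-AhR-luc cells; allow 5 h at 37C; pin-transfer test compound or vehicle; incubate 24 h at 37C; add viability dye (30 min, 37C) and read fluorescence; add luciferase substrate (30 min, RT) and read luminescence.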

A short description of experiment [3]: qHTS assay to identify small molecule that activate the aryl hydrocarbon receptor (AhR) signaling pathway - cell viability counter screen (AID 743086). Note: series mostly up to about 70 µM; nearly all actives have a fitted effect of over 45% in size. The essentials: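 Cytotoxicity counter screen: CellTiter-Fluor signal (30 min, 37 C) in 4000 HepG2 cells/well carrying the DRE-luciferase reporter, following 24 h compound exposure at 37 C.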
Experiment [4] has as its target Peroxisome proliferator-activated receptor gamma (Homo sapiens) (UniProt P37231). Description: qHTS assay to identify small molecule agonists of the peroxisome proliferator-activated receptor gamma (PPARg) signaling pathway (AID 743094; active = well fitted activation curve with a large enough effect in the signal ratio in the repeat runs, not every such curve was filed as active; the % refers to the signal ratio). An outline of the steps: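 Beta-lactamase FRET fluorescence was the read-out after a 1 h room-temperature substrate step, following 17 h compound treatment at 37C of HEK293H cells expressing a UAS-driven bla reporter responsive to PPARg.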

Experiment [5] can be described thus: qHTS assay to identify small molecule antagonists of the peroxisome proliferator-activated receptor gamma (PPARg) signaling pathway - cell viability counter screen (AID 743194). Note: nearly all actives have a fitted effect of over 55% in size. The essentials:
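Viability was measured as CellTiter-Glo luminescence in GeneBLAzer PPARg UAS-bla HEK293H cells. These cells had been exposed 17 h at 37 C to compounds together with rosiglitazone at 50 nM final, with the beta-lactamase readout taken in the same wells.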

The nature of experiment [6]: qHTS assay for small molecule agonists of the antioxidant response element (ARE) signaling pathway (AID 743202; active = well fitted activation curve with a large enough effect in the signal ratio in the repeat runs, not every such curve was filed as active; the % refers to the signal ratio; note: potency is the fitted concentration of half-maximal effect). The essentials:
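Quantitative high-throughput format in HepG2 cells bearing an integrated ARE-beta-lactamase reporter. Compound exposure lasted 16 h at 37 C, and fluorescence was read 2 h after adding LiveBLAzer B/G substrate at room temperature.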

Experiment [7] can be described thus: qHTS assay for small molecule agonists of the antioxidant response element (ARE) signaling pathway - cell viability counter screen (AID 743203; calls by dose curve; note: nearly all actives have a fitted effect of over 55% in size). An outline of the steps: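 HepG2 cells carrying ARE-driven beta-lactamase; 2,000 cells/well; 5 hrs plating; compound pinned from DMSO; 16 hrs 37C/5% CO2; CellTiter-Glo added; 30 min RT; luminescence.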
The nature of experiment [8]: qHTS assay for small molecule activators of the heat shock response signaling pathway - cell viability counter screen (AID 743209). Note: nearly all actives have a fitted effect of over 50% in size. An outline of the steps: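 Luminescence from CellTiter-Glo, added after the beta-lactamase FRET read, gave the viability signal. Cells were HSE-bla HeLa treated with DMSO-dissolved compounds for 5 h at 37 C following overnight plating.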

A short description of experiment [9]: qHTS assay for small molecule activators of the heat shock response signaling pathway (AID 743210; active = well fitted activation curve with a large enough effect in the signal ratio in the repeat runs, with a control signal flat, not every such curve was filed as active; the % refers to the signal ratio;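 note: HeLa cells with beta-lactamase reporter driven by heat shock elements; series mostly up to about 63 µM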). An outline of the steps:
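HeLa HSE-bla cells, overnight plating; cpd in DMSO 5 h, 37 C; LiveBLAzer B/G FRET substrate 2.5 h RT; fluorescence intensity read.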

Experiment [10] in a line: qHTS assay to identify small molecule agonists of the peroxisome proliferator-activated receptor delta (PPARd) signaling pathway - cell viability counter screen (AID 743211). Note: nearly all actives have a fitted effect of over 55% in size. An outline of the steps:
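Viability of GeneBLAzer PPARd UAS-bla HEK293H cells was assessed after 17 h compound incubation at 37C, using CellTiter-Glo reagent added after the reporter read and luminescence recorded 30 min later.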

Experiment [11] deals with Peroxisome proliferator-activated receptor delta (Homo sapiens) (UniProt Q03181). Description: qHTS assay to identify small molecule agonists of the peroxisome proliferator-activated receptor delta (PPARd) signaling pathway (AID 743212; calls by dose curve). The essentials: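 HEK293H PPARd-bla cells; 5 h preincubation 37 C/5% CO2; compound (DMSO) 37 C; LiveBLAzer B/G FRET substrate 2 h RT; fluorescence intensity.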

A short description of experiment [12]: qHTS assay to identify small molecule antagonists of the peroxisome proliferator-activated receptor delta (PPARd) signaling pathway - cell viability counter screen (AID 743213). Note: nearly all actives have a fitted effect of over 50% in size. An outline of the steps: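 Luminescence from CellTiter-Glo, added after the bla read and incubated 30 min at room temperature, gives viability of HEK293H PPARd-bla cells exposed to compounds for 17 h at 37 C with 300 nM L165041.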

Experiment [13] addresses Peroxisome proliferator-activated receptor delta (Homo sapiens) (UniProt Q03181). Description: qHTS assay to identify small molecule antagonists of the peroxisome proliferator-activated receptor delta (PPARd) signaling pathway (AID 743215; active = well fitted inhibition curve with a large enough effect in the signal ratio in the repeat runs, not every such curve was filed as active; the % refers to the signal ratio;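 note: cells stimulated with agonist L165041 at 300 nM final during compound exposure; series mostly up to about 62 µM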). The essentials:
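Read-out is beta-lactamase FRET fluorescence, measured 2 h after substrate addition at room temperature. Beforehand, UAS-bla HEK293H cells carrying the PPARd reporter were exposed to compounds with L165041 at 300 nM final for 17 h at 37 C.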

A short description of experiment [14]: qHTS assay to identify small molecule agonists of the farnesoid-X-receptor (FXR) signaling pathway - cell viability counter screen (AID 743218). Note: nearly all actives have a fitted effect of over 45% in size. An outline of the steps:
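HEK 293T FXR-bla cells; 5 h pre-incubation, 16 h compound exposure at 37 C; LiveBLAzer substrate 2 h RT, then CellTiter-Glo 30 min RT, luminescence.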

The nature of experiment [15]: qHTS assay to identify small molecule antagonists of the farnesoid-X-receptor (FXR) signaling pathway - cell viability counter screen (AID 743221; active = well fitted cell-killing curve with a large enough effect in the repeat runs, not every such curve was filed as active; note: nearly all actives have a fitted effect of over 50% in size). An outline of the steps: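 Quantitative HTS of the Tox21 10K library run in parallel with the beta-lactamase reporter read. HEK 293T cells carrying a UAS-driven bla reporter got compound and 50 uM CDCA (final) for 16 h; ATP-based luminescence followed.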

The target of experiment [16] is Vitamin D3 receptor (Homo sapiens) (UniProt P11473). Description: qHTS assay to identify small molecule agonists of the vitamin D receptor (VDR) signaling pathway (AID 743222; calls by dose curve). An outline of the steps:
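VDR-bla cells, 2,000/well; 4 h preincubation 37C; cpd (DMSO) 16 h; LiveBLAzer B/G substrate 2 h RT; fluorescence intensity read.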

In experiment [17] the target is Bile acid receptor (Homo sapiens) (UniProt Q96RI1). The experiment in a line: qHTS assay to identify small molecule antagonists of the farnesoid-X-receptor (FXR) signaling pathway (AID 743217; active = well fitted inhibition curve with a large enough effect in the signal ratio in the repeat runs, not every such curve was filed as active; the % refers to the signal ratio). The essentials:
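HEK 293T FXR-UAS-bla, 5000 cells/well; compound + CDCA 50 uM final; 16 h, 37 °C; B/G FRET substrate 2 h RT; fluorescence.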

The target is the same in experiment [18]. Description: qHTS assay to identify small molecule agonists of the farnesoid-X-receptor (FXR) signaling pathway (AID 743220; active = well fitted activation curve with a large enough effect in the signal ratio in the repeat runs, not every such curve was filed as active; the % refers to the signal ratio). An outline of the steps: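 Beta-lactamase reporter under UAS control in GeneBLAzer FXR HEK 293T cells (5000/well) measured with LiveBLAzer FRET substrate after 2 h at room temperature. Compound exposure lasted 16 h at 37C.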
Experiment [19] has as its target Vitamin D3 receptor (Homo sapiens) (UniProt P11473). Description: qHTS assay to identify small molecule antagonists of the vitamin D receptor (VDR) signaling pathway (AID 743223; active = well fitted inhibition curve with a large enough effect in the signal ratio in the repeat runs, not every such curve was filed as active; the % refers to the signal ratio). An outline of the steps:
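Fluorescence from LiveBLAzer B/G FRET substrate, read after 2 h at room temperature, reflects beta-lactamase reporter activity in VDR-bla cells treated 16 h at 37C with compounds and agonist 1alpha,25-dihydroxyvitamin D3 (3 nM final).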

Experiment [20] has as its target Peroxisome proliferator-activated receptor gamma (Homo sapiens) (UniProt P37231). The experiment in a line: qHTS assay to identify small molecule antagonists of the peroxisome proliferator-activated receptor gamma (PPARg) signaling pathway (AID 743191; calls by dose curve; note: series mostly up to about 63 µM; nearly all actives have a fitted effect of over 30% in size). An outline of the steps:
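Beta-lactamase reporter under UAS control in HEK293H PPARg-bla cells; compound treatment 17 h at 37C. Read-out: fluorescence intensity after 1 h room-temperature incubation with LiveBLAzer B/G FRET substrate.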

Each structure is given as a SMILES string. Several values for one entry are separate records, joined by “and”; a condition that tells them apart may be missing. Equal entries are not always repeated. Inconclusive results are not listed. Activity calls are given as the source filed them. Unless noted, calls come from the whole dose curve; as a rule, active = well fitted curve in the direction sought with a large enough effect in the repeat runs; inconclusive = weak or mixed curves; inactive = no such curve, though single readings can be large; an effect the other way counts as inactive or inconclusive.

Peroxisome proliferator-activated receptor delta (Homo sapiens), sequence (Q03181 whole entry, looked up): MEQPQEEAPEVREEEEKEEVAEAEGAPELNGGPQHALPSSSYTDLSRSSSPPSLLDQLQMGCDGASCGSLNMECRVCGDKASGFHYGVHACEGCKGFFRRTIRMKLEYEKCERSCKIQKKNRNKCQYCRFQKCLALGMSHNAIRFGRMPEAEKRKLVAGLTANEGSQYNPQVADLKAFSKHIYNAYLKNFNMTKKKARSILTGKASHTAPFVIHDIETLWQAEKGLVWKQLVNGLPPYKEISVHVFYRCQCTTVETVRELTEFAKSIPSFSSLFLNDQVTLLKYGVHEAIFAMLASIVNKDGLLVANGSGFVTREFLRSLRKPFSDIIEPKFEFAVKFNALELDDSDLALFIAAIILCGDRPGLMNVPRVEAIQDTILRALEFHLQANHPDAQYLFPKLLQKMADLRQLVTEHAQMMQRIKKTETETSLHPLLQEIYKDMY
Bile acid receptor (Homo sapiens), sequence (Q96RI1 whole entry, looked up): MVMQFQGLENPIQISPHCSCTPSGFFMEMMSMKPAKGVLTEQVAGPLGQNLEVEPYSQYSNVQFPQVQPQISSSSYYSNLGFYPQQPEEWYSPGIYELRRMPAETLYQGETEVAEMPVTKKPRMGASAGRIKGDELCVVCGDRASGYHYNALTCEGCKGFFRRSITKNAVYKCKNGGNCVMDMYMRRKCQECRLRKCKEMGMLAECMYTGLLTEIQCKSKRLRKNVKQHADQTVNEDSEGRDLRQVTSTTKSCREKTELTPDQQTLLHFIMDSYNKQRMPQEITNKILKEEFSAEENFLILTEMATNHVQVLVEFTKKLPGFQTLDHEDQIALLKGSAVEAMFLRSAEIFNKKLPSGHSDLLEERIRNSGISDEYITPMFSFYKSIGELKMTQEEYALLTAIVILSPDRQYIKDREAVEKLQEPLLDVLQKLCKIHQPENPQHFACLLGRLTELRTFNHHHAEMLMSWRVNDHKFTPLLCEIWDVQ
Peroxisome proliferator-activated receptor gamma (Homo sapiens), sequence (P37231 whole entry, looked up): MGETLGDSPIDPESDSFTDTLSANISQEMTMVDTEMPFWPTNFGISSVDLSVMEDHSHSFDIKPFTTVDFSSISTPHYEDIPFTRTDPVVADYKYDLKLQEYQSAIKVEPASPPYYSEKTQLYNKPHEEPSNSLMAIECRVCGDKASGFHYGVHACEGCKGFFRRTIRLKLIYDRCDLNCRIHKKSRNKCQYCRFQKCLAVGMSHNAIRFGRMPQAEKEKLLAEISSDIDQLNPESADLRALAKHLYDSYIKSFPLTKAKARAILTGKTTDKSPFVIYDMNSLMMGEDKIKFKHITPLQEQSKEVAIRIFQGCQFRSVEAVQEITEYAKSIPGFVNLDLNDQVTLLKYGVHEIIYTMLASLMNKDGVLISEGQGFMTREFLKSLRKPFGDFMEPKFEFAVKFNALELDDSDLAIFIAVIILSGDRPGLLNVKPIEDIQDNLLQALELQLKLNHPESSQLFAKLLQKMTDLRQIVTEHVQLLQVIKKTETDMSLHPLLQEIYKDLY
Vitamin D3 receptor (Homo sapiens), sequence (P11473 whole entry, looked up): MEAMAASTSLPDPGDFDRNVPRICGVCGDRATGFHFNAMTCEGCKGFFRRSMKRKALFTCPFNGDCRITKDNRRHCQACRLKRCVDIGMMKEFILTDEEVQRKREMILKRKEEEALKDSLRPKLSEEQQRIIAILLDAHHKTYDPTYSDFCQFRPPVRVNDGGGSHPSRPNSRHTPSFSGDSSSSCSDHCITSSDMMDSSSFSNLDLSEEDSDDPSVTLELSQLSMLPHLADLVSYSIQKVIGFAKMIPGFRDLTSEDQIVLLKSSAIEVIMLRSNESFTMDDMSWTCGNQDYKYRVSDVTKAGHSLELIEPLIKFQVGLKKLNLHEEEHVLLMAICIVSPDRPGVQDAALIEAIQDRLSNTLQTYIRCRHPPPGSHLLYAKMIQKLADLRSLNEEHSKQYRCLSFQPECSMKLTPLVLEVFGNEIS
Aryl hydrocarbon receptor (Homo sapiens), sequence (P35869 whole entry, looked up): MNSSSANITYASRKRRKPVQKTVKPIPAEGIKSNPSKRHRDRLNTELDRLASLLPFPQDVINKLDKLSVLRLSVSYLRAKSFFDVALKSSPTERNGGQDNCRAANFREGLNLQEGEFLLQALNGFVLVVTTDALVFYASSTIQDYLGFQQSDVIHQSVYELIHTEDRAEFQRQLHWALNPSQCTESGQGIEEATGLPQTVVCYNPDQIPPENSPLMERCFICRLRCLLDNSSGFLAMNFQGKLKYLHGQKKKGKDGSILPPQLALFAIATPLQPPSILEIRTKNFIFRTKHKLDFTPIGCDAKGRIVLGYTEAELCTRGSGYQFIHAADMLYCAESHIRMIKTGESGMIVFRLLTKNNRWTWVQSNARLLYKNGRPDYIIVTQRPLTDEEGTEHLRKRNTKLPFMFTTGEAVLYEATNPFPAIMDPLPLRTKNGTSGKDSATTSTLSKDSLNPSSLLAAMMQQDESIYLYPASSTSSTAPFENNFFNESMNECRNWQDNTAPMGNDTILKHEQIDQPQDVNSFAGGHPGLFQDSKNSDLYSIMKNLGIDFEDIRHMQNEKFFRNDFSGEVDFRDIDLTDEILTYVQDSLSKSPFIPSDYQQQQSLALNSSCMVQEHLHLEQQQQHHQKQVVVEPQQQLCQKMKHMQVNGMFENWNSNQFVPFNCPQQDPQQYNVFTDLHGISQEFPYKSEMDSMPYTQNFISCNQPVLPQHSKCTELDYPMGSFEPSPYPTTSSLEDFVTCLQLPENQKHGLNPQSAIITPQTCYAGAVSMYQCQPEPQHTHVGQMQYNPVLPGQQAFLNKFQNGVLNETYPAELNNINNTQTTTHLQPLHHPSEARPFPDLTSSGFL

`Nc1nc2ncc(CNc3ccc(C(=O)N[C@@H](CCC(=O)O)C(=O)O)cc3)nc2c(=O)[nH]1`: the Potency entry in [1], in [2], in [3], in experiment [5], in experiment [6] and in experiment [7] was “inactive” each time. Moreover, the Potency result in experiment [8], in [10], in [12], in experiment [14], in [15] and in [16] was “inactive” each time. Moreover, the compound was classed as inactive in experiment [4], in [9], in experiment [11] and in experiment [13].
With `CCCCCC/C=C/CCCCCCCC(=O)O`, the Potency entry in experiment [1], in experiment [2], in experiment [3], in experiment [6], in experiment [7] and in [8] was “inactive” each time. In addition, the Potency result in experiment [10], in [12], in experiment [14], in experiment [15] and in [19] was “inactive” in each case. The outcome in experiment [4], in experiment [9], in [11], in experiment [13], in [17] and in experiment [18] was inactive.
Regarding `COC(=O)Nc1nc2ccc(Sc3ccccc3)cc2[nH]1`, the Potency result in experiment [1], in experiment [3], in experiment [5], in experiment [7], in [8] and in [12] was “inactive” each time. Further, the Potency entry in experiment [14], in [15] and in [16] was “inactive” in each case. Moreover, the Potency in experiment [2] is 1.8 µM (active) and 9.69 µM (active). Further, the call in experiment [4] and in experiment [11] was inactive.
`CCCCOCCOCCOC(=O)CCCCC(=O)OCCOCCOCCCC`: the Potency result in experiment [1], in experiment [2], in experiment [3], in experiment [20], in experiment [6] and in experiment [7] was “inactive” in each case. In addition, the Potency result in [8], in experiment [10], in [12], in experiment [14], in [15] and in [16] was “inactive” in each case. Moreover, the Potency result in experiment [19] was “inactive”. The result in experiment [4], in experiment [9], in experiment [11], in [13], in experiment [17] and in experiment [18] was inactive.
Regarding `C/C=C(C)/C=C/C=C(C)C`, the Potency result in experiment [1], in experiment [2], in [3], in experiment [5], in [7] and in [8] was “inactive” each time. In addition, the Potency entry in experiment [10], in experiment [12], in experiment [15], in experiment [16] and in [19] was “inactive” in each case. Further, the call in [4] was inactive. For the same compound, the Potency in experiment [6] was 60.4 µM (active).
Consider `Cc1ccc(C)c(C)c1`, for which the Potency entry in experiment [1], in experiment [2], in experiment [3], in experiment [5], in experiment [6] and in experiment [7] was “inactive” each time. For the same compound, the Potency result in experiment [8], in experiment [10], in [12], in experiment [14], in [15] and in experiment [16] was “inactive” each time. Besides, in [19], the Potency entry was “inactive”. Moreover, the outcome in experiment [4], in [9], in experiment [11] and in experiment [13] was inactive.
On to `CC(C)Cc1ccccc1`, for which the Potency result in [1], in experiment [2], in experiment [3], in experiment [20], in experiment [6] and in experiment [7] was “inactive” in each case. Also, the Potency result in experiment [8], in experiment [10], in experiment [12], in experiment [14] and in experiment [15] was “inactive” throughout. Besides, the compound was classed as inactive in [4], in experiment [9], in experiment [11] and in [13].
Take `CC1(C)O[C@@H]2C[C@H]3[C@@H]4C[C@H](F)C5=CC(=O)CC[C@]5(C)[C@H]4[C@@H](O)C[C@]3(C)[C@]2(C(=O)CO)O1`: the Potency result in [1], in [2], in experiment [3], in [6], in experiment [7] and in experiment [8] was “inactive” each time. For the same compound, the Potency entry in experiment [10], in [12], in experiment [14], in experiment [15], in experiment [16] and in experiment [19] was “inactive” throughout. In addition, the outcome in experiment [4], in experiment [9] and in [13] was inactive.
Consider `O=C1CCCCC1`, for which the Potency result in experiment [1], in experiment [2], in [3], in [20], in experiment [6] and in experiment [7] was “inactive” throughout. Besides, the Potency entry in experiment [8], in experiment [10], in experiment [12], in experiment [14], in [15] and in [16] was “inactive” throughout. Moreover, the Potency entry in [19] was “inactive”. Moreover, the compound was called inactive in [4], in experiment [9], in experiment [11] and in [13].
